This is an account of results in PubChem BioAssay (NCATS).

The target of assay [1] is Voltage-gated inwardly rectifying potassium channel KCNH2 (Homo sapiens) (UniProt Q12809). As to the kind of experiment: qHTS Assay for Small Molecule Inhibitors of the Human hERG Channel Activity (AID 588834).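 Also: lower thallium flux fluorescence means stronger hERG block; nearly all actives have a fitted effect of over 50% in size.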 Also: potency is read from the fitted curve at half-maximal effect. The gist of the method: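 Thallium serves as surrogate for K+ influx through BacMam-delivered hERG in U2OS cells. Compounds are added for about 10 minutes after dye loading; stimulation buffer then starts flux, monitored kinetically on FDSS.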
Chain of Voltage-gated inwardly rectifying potassium channel KCNH2 (Homo sapiens) (Q12809 whole entry, looked up): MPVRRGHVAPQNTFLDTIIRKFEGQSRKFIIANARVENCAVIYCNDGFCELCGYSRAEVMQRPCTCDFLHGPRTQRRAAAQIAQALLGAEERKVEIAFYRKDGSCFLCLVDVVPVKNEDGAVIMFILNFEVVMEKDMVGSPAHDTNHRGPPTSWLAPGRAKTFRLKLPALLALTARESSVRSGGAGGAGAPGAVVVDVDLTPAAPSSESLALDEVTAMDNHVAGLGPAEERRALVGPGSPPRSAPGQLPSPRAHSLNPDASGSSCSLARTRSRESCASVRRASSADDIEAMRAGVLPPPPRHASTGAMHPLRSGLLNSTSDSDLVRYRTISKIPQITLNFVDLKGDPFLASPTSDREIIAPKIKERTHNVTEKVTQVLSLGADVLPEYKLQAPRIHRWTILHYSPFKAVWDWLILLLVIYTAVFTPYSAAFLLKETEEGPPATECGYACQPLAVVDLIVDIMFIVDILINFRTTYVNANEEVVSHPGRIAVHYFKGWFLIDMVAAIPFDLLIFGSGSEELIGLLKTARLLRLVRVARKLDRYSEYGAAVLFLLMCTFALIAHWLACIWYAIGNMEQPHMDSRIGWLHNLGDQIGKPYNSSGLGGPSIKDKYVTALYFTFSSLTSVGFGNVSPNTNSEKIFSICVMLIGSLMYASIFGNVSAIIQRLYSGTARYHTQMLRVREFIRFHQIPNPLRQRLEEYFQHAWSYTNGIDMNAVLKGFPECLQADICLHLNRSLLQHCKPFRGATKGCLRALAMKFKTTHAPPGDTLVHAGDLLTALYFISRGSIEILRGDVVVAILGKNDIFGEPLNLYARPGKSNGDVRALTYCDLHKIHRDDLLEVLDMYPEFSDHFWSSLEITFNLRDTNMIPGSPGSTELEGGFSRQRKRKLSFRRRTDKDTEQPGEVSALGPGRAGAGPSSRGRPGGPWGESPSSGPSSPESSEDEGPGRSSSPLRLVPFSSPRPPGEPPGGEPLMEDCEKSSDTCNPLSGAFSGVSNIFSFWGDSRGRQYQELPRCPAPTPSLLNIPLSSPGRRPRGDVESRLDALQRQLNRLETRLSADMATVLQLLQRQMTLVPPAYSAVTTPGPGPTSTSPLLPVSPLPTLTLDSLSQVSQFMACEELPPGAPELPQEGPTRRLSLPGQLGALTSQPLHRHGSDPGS
Background: Quantitative high-throughput screening tests each substance at several concentrations.

Assay [2] deals with Luciferin 4-monooxygenase (Photinus pyralis) (UniProt P08659). As to the kind of experiment: Biochemical firefly luciferase enzyme assay for NPC (AID 624030). Also: nearly all actives have a fitted effect of over 70% in size. Also: potency is read from the fitted curve at half-maximal effect. The gist of the method:
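Counter-screen for direct inhibition of the luciferase enzyme by approved-drug library compounds, run at 10 nM enzyme in 50 mM Tris acetate (final). Luminescence was read within 5 min of enzyme-buffer addition and normalized to PTC124 versus DMSO (0%).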

The nature of assay [3]: S16 Schwann cell viability assay (CellTiter-Glo assay) (AID 624031).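 Also: cellular ATP luminescence as a viability measure; plate controls were DMSO-treated cells for no effect and cell-free wells for full effect; nearly all actives have a fitted effect of over 70% in size.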 The gist of the method: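 Native S16 rat Schwann cells, 500-750 cells/well in DMEM with 10% FBS, dosed with compound after overnight culture and incubated 24h at 37 degree Celsius/5% CO2. Viability by CellTiter-Glo luminescence; % activity normalized to no-cell wells and DMSO-treated cells.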
Assay [4] is described as follows: S16 Schwann cell PMP22 intronic element beta-lactamase assay (AID 624044; calls by dose curve;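 also: 0% = DMSO and -100% = potassium clavulanate positive control; nearly all actives have a fitted effect of over 15% in size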). The following applies: S16 rat Schwann cells, PMP22 element beta-lactamase FRET, 24 h; ratio activity, negative = inhibition: at 38.3 µM (top of the series) unless noted. The gist of the method: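 Beta-lactamase reporter under a PMP22 intronic regulatory element in stable S16 rat Schwann cells; 24 h compound exposure. 460 nm blue signal normalized between DMSO (0%) and potassium clavulanate, with 535 nm FRET tracking viability; curves classed by r2 and response.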

A short description of assay [5]: S16 Schwann cell PMP22 intronic element firefly luciferase assay (AID 624032). Also: nearly all actives have a fitted effect of over 30% in size. Also: potency is read from the fitted curve at half-maximal effect. The gist of the method:
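Rat S16 Schwann cells stably carrying a PMP22 intronic element-driven Fluc reporter were seeded overnight, then exposed to compounds for 24 h at 37 °C. Luminescence was normalized to PTC124 (positive control) and DMSO (0% activity).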

Assay [6] in a line: qHTS assay for small molecule agonists of the antioxidant response element (ARE) signaling pathway (AID 651741; active = well fitted activation curve with a large enough effect in the signal ratio; the % refers to the signal ratio; also: potency is read from the fitted curve at half-maximal effect; as to activation: % of control where 0% means no effect). A digest of the protocol: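 Beta-lactamase reporter expression driven by the antioxidant response element in HepG2 cells was detected by fluorescence with LiveBLAzer B/G FRET substrate (2 h, room temperature) following 16 h compound treatment at 37 C.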
A short description of assay [7]: qHTS assay for small molecule activators of the p53 signaling pathway (AID 651743; active = well fitted activation curve with a large enough effect in the signal ratio, not every such curve was filed as active; the % refers to the signal ratio; also: % of control where 0% means no effect). The following applies: HCT-116 p53RE-bla, beta-lactamase FRET ratio, 16 h; activation: stronger effect = higher value. The gist of the method:
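Here HCT-116 cells with an integrated p53-responsive beta-lactamase gene were incubated with compounds (16 hours, 37 C) after a 5-hour plating period; beta-lactamase activity was detected as fluorescence intensity via B/G FRET substrate.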

The nature of assay [8]: qHTS assay for small molecule activators of the nuclear factor-kappa B (NF-kB) signaling pathway (AID 651749; active = well fitted activation curve with a large enough effect in the signal ratio; the % refers to the signal ratio; also: % of control where 0% means no effect). The following applies: NF-kB-bla ME-180 cells, beta-lactamase FRET ratio, 16 h; stronger effect = higher value. The gist of the method:
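Beta-lactamase reporter expression, controlled by NF-kB response elements in ME-180 cells, was quantified fluorometrically via FRET disruption; cells at 2,000/well had been incubated with 23 nL test compound for 16 hr.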

In assay [9] the target is Peroxisome proliferator-activated receptor alpha (Homo sapiens) (UniProt Q07869). As to the kind of experiment: qHTS assay for small molecule agonists of the peroxisome proliferator-activated receptor alpha (PPARalpha) signaling pathway (AID 651778). Also: % of control where 0% means no effect. The following applies: PathHunter PPARalpha complementation, chemiluminescence, 6 h; stronger effect = higher value. A digest of the protocol:
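Cells plated at 2,000/well and held overnight at 37 C, 5% CO2, then compound added by pin tool for 6 hr; after PathHunter detection reagent and 60 min at room temperature, chemiluminescence from enzyme complementation was read.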

The nature of assay [10]: qHTS assay for environmental chemicals that activate the Aryl hydrocarbon Receptor (AhR) signaling pathway (AID 651777). Also: nearly all actives have a fitted effect of over 15% in size. Also: potency is read from the fitted curve at half-maximal effect. As to activation: % of control where 0% means no effect. Conditions: 1A2-DRE human hepatoma cells, luciferase, 24 h; activation: stronger effect = higher value. The gist of the method:
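Human hepatoma 1A2-DRE cells stably carrying a DRE/CYP1A2 promoter–luciferase reporter, 1,200 cells/well, exposed to compound 24 hr at 37 C. Luciferase read by One-Glo luminescence after 30 min at room temperature; increased signal marks AhR activation.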

The nature of assay [11]: qHTS assay for small molecule disruptors of the mitochondrial membrane potential - 1 hr assay (AID 651754; calls by dose curve; also: nearly all actives have a fitted effect of over 35% in size; also: potency is read from the fitted curve at half-maximal effect). A digest of the protocol:
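Read-out: dye fluorescence at 490 nm ex/535 nm em (monomers) and 540 nm ex/590 nm em (aggregates) in HepG2 cells. Compound exposure 1 hr at 37C, followed by 30 min dye loading.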

Assay [12] is described as follows: qHTS assay for small molecule disruptors of the mitochondrial membrane potential - 5 hr assay (AID 651755; calls by dose curve; also: nearly all actives have a fitted effect of over 40% in size; also: potency is read from the fitted curve at half-maximal effect). The gist of the method: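 Seed HepG2 overnight, add compound, incubate 5 hr at 37C and 5% CO2, stain 30 min with Mito-MPS, then measure monomer (490/535 nm) and aggregate (540/590 nm) fluorescence.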
Assay [13] has as its target Tumor necrosis factor (Homo sapiens) (UniProt P01375). As to the kind of experiment: qHTS assay to identify small molecules that stimulate Tumor Necrosis Factor-alpha (TNF-alpha) secretion (AID 651757; active = well fitted curve in the direction sought with a large enough effect in the signal ratio; the % refers to the signal ratio; also: 0% is about no effect). The gist of the method: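 THP-1 cells, 3000/well; compound 17 hrs, 37 C; add cryptate/XL665 anti-TNF-alpha antibody pair; 3 hr RT; TR-FRET (HTRF) read of secreted TNF-alpha. Quantitative HTS format.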

“And” between values parts separate entries of the source, which are not always exact repeats. Equal entries are not always repeated. A number with no mark means an inactive call. Results filed as inconclusive are left out. The source made the active and inactive calls. Unless noted, calls follow the shape of the dose curve; as a rule, active = well fitted curve in the direction sought with a large enough effect; inconclusive = small, poorly fitted or top-dose-only effect, or another doubt; inactive = no such curve, though single readings can be large; an effect the other way counts as inactive or inconclusive.

Chain of Luciferin 4-monooxygenase (Photinus pyralis) (P08659 whole entry, looked up): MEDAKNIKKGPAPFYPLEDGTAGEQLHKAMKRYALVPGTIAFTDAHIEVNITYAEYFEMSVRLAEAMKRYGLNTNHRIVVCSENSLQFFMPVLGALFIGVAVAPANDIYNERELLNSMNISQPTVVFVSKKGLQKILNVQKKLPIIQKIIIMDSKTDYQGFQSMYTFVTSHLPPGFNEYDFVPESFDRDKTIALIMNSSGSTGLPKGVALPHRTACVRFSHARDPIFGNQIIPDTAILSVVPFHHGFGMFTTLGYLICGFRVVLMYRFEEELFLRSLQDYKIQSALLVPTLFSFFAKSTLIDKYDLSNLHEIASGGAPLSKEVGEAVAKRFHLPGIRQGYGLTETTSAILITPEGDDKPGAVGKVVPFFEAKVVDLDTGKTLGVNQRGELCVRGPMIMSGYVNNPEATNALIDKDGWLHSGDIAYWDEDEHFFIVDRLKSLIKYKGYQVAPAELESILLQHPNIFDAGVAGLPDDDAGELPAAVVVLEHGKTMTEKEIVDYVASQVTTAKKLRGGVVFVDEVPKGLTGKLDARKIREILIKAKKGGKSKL
Chain of Peroxisome proliferator-activated receptor alpha (Homo sapiens) (Q07869 whole entry, looked up): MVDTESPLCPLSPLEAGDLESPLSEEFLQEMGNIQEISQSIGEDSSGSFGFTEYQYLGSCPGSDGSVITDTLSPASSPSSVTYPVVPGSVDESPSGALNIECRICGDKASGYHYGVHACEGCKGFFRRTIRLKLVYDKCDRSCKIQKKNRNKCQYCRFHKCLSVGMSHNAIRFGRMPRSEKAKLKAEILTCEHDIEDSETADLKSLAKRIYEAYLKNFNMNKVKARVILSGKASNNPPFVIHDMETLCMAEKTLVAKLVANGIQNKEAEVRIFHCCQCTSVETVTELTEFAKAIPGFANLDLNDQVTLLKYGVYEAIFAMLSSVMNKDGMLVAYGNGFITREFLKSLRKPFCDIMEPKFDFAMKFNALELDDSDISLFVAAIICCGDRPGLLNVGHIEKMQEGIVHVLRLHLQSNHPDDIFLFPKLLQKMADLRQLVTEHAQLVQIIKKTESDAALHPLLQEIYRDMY
Chain of Tumor necrosis factor (Homo sapiens) (P01375 whole entry, looked up): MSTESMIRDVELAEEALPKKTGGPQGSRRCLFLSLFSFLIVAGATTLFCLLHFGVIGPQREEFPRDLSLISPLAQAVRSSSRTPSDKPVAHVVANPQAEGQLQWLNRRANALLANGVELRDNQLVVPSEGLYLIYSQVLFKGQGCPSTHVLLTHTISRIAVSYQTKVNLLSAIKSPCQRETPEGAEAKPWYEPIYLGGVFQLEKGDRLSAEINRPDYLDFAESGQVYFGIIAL

For the compound `C=CC[N+]1([C@H]2C[C@H]3[C@@H]4CC[C@H]5C[C@H](O)[C@@H](N6CCOCC6)C[C@]5(C)[C@H]4CC[C@]3(C)[C@H]2OC(C)=O)CCCC1`, the Potency result in assay [1], in assay [2] and in assay [3] was “inactive” throughout. Further, in assay [4], the ratio activity, negative = inhibition is -0.444%.

With `CC(CC=O)CCCC(C)(C)O` (stereo not drawn), the Potency entry in assay [1], in [2] and in assay [3] was “inactive” each time. In [4], the ratio activity, negative = inhibition was 3.36%.

Consider `O=C1[O][Bi][O]c2ccccc21`, for which the Potency entry in [1], in assay [2], in assay [3] and in assay [5] was “inactive” each time. The ratio activity, negative = inhibition in assay [4] was 0.885%.

`OCCOCCOCCO`: the Potency entry in assay [1], in assay [2], in [3], in assay [5] and in assay [6] was “inactive” each time. For the same compound, the activation in assay [7] was 1.43% and -1.5%; in [8], -1.02% and -0.204%. The max response in assay [9] was 0.91% and -3.36%.

Regarding `C=CC(C)(O)CC/C=C(\C)CCC=C(C)C` (stereo not drawn), the Potency entry in [1], in [2], in assay [3] and in [5] was “inactive” each time. Further, the activation in [7] is -1.4%; in assay [8], 0.695%; in assay [10], 0.207%. Moreover, the max response in [9] was -0.214%.

Turning to `CC(=O)[O][Al][O]C(C)=O`, the Potency entry in assay [1], in assay [2], in assay [3] and in [5] was “inactive” throughout. In addition, the ratio activity, negative = inhibition in [4] was 0.413%.

As for `CO[C@H]1C[C@@H]2CC[C@@H](C)[C@@](O)(O2)C(=O)C(=O)N2CCCC[C@H]2C(=O)O[C@H]([C@H](C)C[C@@H]2CC[C@@H](OC(=O)C(C)(CO)CO)[C@H](OC)C2)CC(=O)[C@H](C)/C=C(\C)[C@@H](O)[C@@H](OC)C(=O)[C@H](C)C[C@H](C)/C=C/C=C/C=C/1C`, the Potency entry in [1], in assay [2], in assay [3] and in assay [5] was “inactive” in each case. Moreover, the ratio activity, negative = inhibition in assay [4] is -3.79%.

In the case of `C[C@H](CCC(=O)O)[C@H]1CC[C@H]2[C@@H]3CC[C@@H]4C[C@H](O)CC[C@]4(C)[C@H]3C[C@H](O)[C@]12C`, the Potency result in [1], in assay [2], in assay [3], in assay [5], in assay [11] and in [12] was “inactive” each time. Besides, the Potency entry in assay [13] is “inactive”. For the same compound, in assay [4], the ratio activity, negative = inhibition was 1.95%. For the same compound, the Potency in assay [6] was 66.8 µM (active). The activation in [7] is -2.17%; in assay [8] it was 0.346%; in assay [10], -0.635%. Moreover, in assay [9], the max response was -0.194%.

On to `CC(=O)N=c1sc(S(N)(=O)=O)nn1C`, for which the Potency entry in assay [1], in assay [2] and in [5] was “inactive” throughout. The ratio activity, negative = inhibition in assay [4] is -0.416% [at 17.1 µM].

With `c1ccc2c(c1)Sc1ccccc1N2CCN1CCCC1`, the Potency in assay [1] was 15.8 µM (active). The Potency entry in [2] is “inactive”. In addition, the ratio activity, negative = inhibition in assay [4] was -1.68%.

Take `COc1ccccc1N1CCN(CCCC(=O)c2ccc(F)cc2)CC1`: the Potency in assay [1] is 1.41 µM (active). The Potency result in assay [2] and in [3] was “inactive” each time. For the same compound, the ratio activity, negative = inhibition in assay [4] is -14.3%.

For the compound `Cn1c(O)c(N=NC(N)=S)c2ccccc21`, the Potency entry in assay [1], in assay [2] and in assay [5] was “inactive” throughout.

In the case of `CCCCCCCCCC(=O)NO`, the Potency result in assay [1], in assay [2] and in assay [3] was “inactive” in each case. In assay [4], the ratio activity, negative = inhibition was 5.56%.

For `C[C@H](CCCC(C)(C)O)[C@H]1CC[C@H]2[C@@H]3CC=C4C[C@@H](O)CC[C@]4(C)[C@H]3CC[C@]12C`, the Potency entry in assay [1], in assay [2] and in assay [5] was “inactive” in each case.

On to `CC(C)[C@H](N)C(=O)OCC(CO)OCn1cnc2c(=O)[nH]c(N)nc21` (stereo partly drawn), for which the Potency entry in [1], in assay [2] and in assay [3] was “inactive” throughout. In addition, the ratio activity, negative = inhibition in assay [4] is 0.697%.

Turning to `CN[C@@H]1[C@H](O[C@H]2[C@H](O[C@H]3[C@H](O)[C@@H](O)[C@H](N=C(N)N)[C@@H](O)[C@@H]3N=C(N)N)O[C@@H](C)[C@]2(O)C=O)O[C@@H](CO)[C@H](O)[C@H]1O`, the Potency result in assay [1], in assay [2] and in [3] was “inactive” throughout. The ratio activity, negative = inhibition in [4] was 0%.

In the case of `O[C@@H]([C@H](O)[C@H](O)CBr)[C@H](O)CBr`, the Potency entry in assay [1], in assay [2] and in [3] was “inactive” each time. The ratio activity, negative = inhibition in assay [4] is 3.07%.

With `O=c1[nH]c(=O)n([C@H]2C[C@H](O)[C@@H](CO)O2)cc1/C=C/Br`, the Potency result in assay [1], in assay [2] and in assay [3] was “inactive” each time. In assay [4], the ratio activity, negative = inhibition is -1.39%.

For `CC(C)CCC[C@@H](C)[C@H]1CC[C@H]2[C@@H]3CC[C@@H]4C[C@H](O)CC[C@]4(C)[C@H]3CC[C@]12C`, the Potency entry in assay [1], in assay [2] and in assay [5] was “inactive” each time.

`F[Si-2](F)(F)(F)(F)F`: the Potency result in assay [1], in assay [2] and in assay [3] was “inactive” in each case. Besides, the ratio activity, negative = inhibition in [4] is 7.11%.

Turning to `CCN(CC)CCC(=O)N1c2ccccc2Sc2ccc(Cl)cc21`, the results for the Potency in assay [1] and in assay [5] were 14.1 µM (active) and 10.2 µM (active), respectively. In addition, in assay [2], the Potency entry was “inactive”.

For the compound `Nc1ccc(N=Nc2ccccc2)c(N)n1`, the Potency result in [1] and in assay [5] was “inactive” throughout. Further, the Potency in assay [2] is 10.2 µM (active); in [6], 19.3 µM (active) and 37.6 µM (active); in assay [11], 18.8 µM (active); in assay [12], 16.8 µM (active); in assay [10], 39.8 µM (active) and 44.7 µM (active). The ratio activity, negative = inhibition in assay [4] is 0.697%. In addition, the activation in [7] is 2.09% and 13.7%; in [8], -0.825%. For the same compound, in assay [9], the max response is -8.45% and -6.87%.

As for `CCOc1cc(-c2nccc3cc(OC)c(OC)cc23)cc(OCC)c1OCC`, the Potency entry in [1] and in [2] was “inactive” each time. Moreover, in assay [4], the ratio activity, negative = inhibition is -11.1%.
